Results taken from PubChem BioAssay (NCI).
Several values for one entry are separate records, joined by “and”; a condition that tells them apart may be missing. Equal entries are not always repeated. Compounds without any hit were thinned out: in the full panel of roughly 83,000, 20% have a hit.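 Results are percent growth after 48 hours of single-concentration exposure. 100 means growth as in untreated cells, lower positive values show inhibition; negative values down to -100 show cell death.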 More than one record can exist for a structure, and the calls need not agree. Activity calls are given as the source filed them. The calls were made as follows: active = growth percent below 10; inactive = the rest.

Legend:
Assay in all cases: NCI-60 one-dose screen, 48 h (100 = growth as untreated, 0 = no growth, -100 = all killed)
Conditions in all cases: 10 µM unless noted
[1] = system: RPMI-8226 leukemia
[2] = system: OVCAR-8 ovarian
[3] = system: OVCAR-5 ovarian
[4] = system: OVCAR-4 ovarian
[5] = system: SK-OV-3 ovarian
[6] = system: IGROV1 ovarian
[7] = system: OVCAR-3 ovarian
[8] = system: HS 578T breast
[9] = system: NCI/ADR-RES ovarian

## COc1ccc(NC(=O)/C(=C/N2C(=O)/C(=C/c3ccc(OC)c(OC)c3)NC2=S)C(C)=O)cc1
[1]
  growth: 76.6% (inactive)
[2]
  growth: 80.8% (inactive)
[3]
  growth: 99.3% (inactive)
[4]
  growth: 85.1% (inactive)
[5]
  growth: 55.9% (inactive)
[6]
  growth: 74.7% (inactive)
[7]
  growth: 79% (inactive)
[8]
  growth: 40.7% (inactive)
[9]
  growth: 77.6% (inactive)

## OC(c1cc(-c2ccc(C(F)(F)F)cc2)nc(C(F)(F)F)c1)C1CCCCN1 (stereo not given)
[1]
  growth: -35.4% (active) and -61.4% (active) and -21% (active)
[2]
  growth: -57.7% (active) and -54.5% (active) and -34.4% (active)
[3]
  growth: 30.4% (inactive) and -33.3% (active) and 61% (inactive)
[4]
  growth: -6.94% (active) and -29.6% (active) and 39.1% (inactive)
[5]
  growth: 24.4% (inactive) and 39.9% (inactive) and 86.2% (inactive)
[6]
  growth: -25.6% (active) and -92.4% (active) and 30.5% (inactive)
[7]
  growth: -70.3% (active) and -68.3% (active) and 8.69% (active)
[8]
  growth: -3.8% (active) and -53.8% (active) and 48.9% (inactive)
[9]
  growth: -31.5% (active) and -50% (active) and 25% (inactive)

## CCc1oc2ccccc2c1C(=O)c1cc(Br)c(O)c(Br)c1
[1]
  growth: 34.7% (inactive)
[2]
  growth: 79.2% (inactive)
[3]
  growth: 124% (inactive)
[4]
  growth: 67% (inactive)
[5]
  growth: 95.8% (inactive)
[6]
  growth: 72.2% (inactive)
[7]
  growth: 58.2% (inactive)
[9]
  growth: 44.1% (inactive)

## CCCCCCCCCCCC[n+]1ccccc1 (tested in a mixture with another compound)
[1]
  growth: -56.2% (active)
[2]
  growth: -30.2% (active)
[3]
  growth: -22.6% (active)
[4]
  growth: 4% (active)
[5]
  growth: -18.4% (active)
[7]
  growth: -63.1% (active)
[8]
  growth: -28.7% (active)
[9]
  growth: 55.3% (inactive)

## COc1ccc(C(Cn2ccnc2)Sc2ccc(Cl)c(Cl)c2)cc1 (stereo not given)
[1]
  growth: 50.7% (inactive)
[2]
  growth: 91% (inactive)
[3]
  growth: 91.3% (inactive)
[4]
  growth: 79.6% (inactive)
[5]
  growth: 86.4% (inactive)
[6]
  growth: 59.3% (inactive)
[7]
  growth: 89.7% (inactive)
[8]
  growth: 112% (inactive)
[9]
  growth: 69.1% (inactive)

## N#CC(I)CS(=O)(=O)c1ccccc1 (stereo not given)
[1]
  growth: 101% (inactive)
[2]
  growth: 91.5% (inactive)
[3]
  growth: 106% (inactive)
[4]
  growth: 95.4% (inactive)
[5]
  growth: 102% (inactive)
[6]
  growth: 69.3% (inactive)
[7]
  growth: 76.4% (inactive)
[8]
  growth: 114% (inactive)
[9]
  growth: 97.4% (inactive)

## O=C1c2ccccc2Cc2cccc(Cl)c21
[1]
  growth: 106% (inactive)
[2]
  growth: 108% (inactive)
[3]
  growth: 93.9% (inactive)
[4]
  growth: 108% (inactive)
[5]
  growth: 98% (inactive)
[6]
  growth: 88.7% (inactive)
[7]
  growth: 108% (inactive)
[8]
  growth: 112% (inactive)
[9]
  growth: 96% (inactive)

## O=C(Cc1nc2cc(Cl)c(Cl)cc2nc1CC(=O)c1cccnc1)c1cccnc1
[1]
  growth: 45.1% (inactive)
[2]
  growth: 77.6% (inactive)
[3]
  growth: 103% (inactive)
[4]
  growth: 83.9% (inactive)
[5]
  growth: 94.7% (inactive)
[6]
  growth: 73.6% (inactive)
[7]
  growth: 78.5% (inactive)
[8]
  growth: 76% (inactive)
[9]
  growth: 76.4% (inactive)

## CN1CSC(=S)N(Cc2ccccc2)C1
[1]
  growth: 31.4% (inactive)
[2]
  growth: 97.8% (inactive)
[3]
  growth: 103% (inactive)
[4]
  growth: 112% (inactive)
[5]
  growth: 114% (inactive)
[6]
  growth: 92.9% (inactive)
[7]
  growth: 65% (inactive)
[8]
  growth: 108% (inactive)
[9]
  growth: 102% (inactive)

## c1ccc2sc(SSN3CC4CCC(CC4)C3)nc2c1
[1]
  growth: 111% (inactive)
[2]
  growth: 106% (inactive)
[3]
  growth: 112% (inactive)
[4]
  growth: 102% (inactive)
[5]
  growth: 108% (inactive)
[6]
  growth: 14.6% (inactive)
[7]
  growth: 150% (inactive)
[8]
  growth: 92.7% (inactive)
[9]
  growth: 108% (inactive)

## CC(C)(C)c1ccc(CCO)cc1
[1]
  growth: 112% (inactive)
[2]
  growth: 95.8% (inactive)
[3]
  growth: 91.4% (inactive)
[4]
  growth: 99.4% (inactive)
[5]
  growth: 100% (inactive)
[7]
  growth: 116% (inactive)
[8]
  growth: 135% (inactive)
[9]
  growth: 101% (inactive)

## CCOC(=O)C1=C(C(=O)c2ccccc2)C(c2cccc([N+](=O)[O-])c2)C(C(=O)c2ccccc2)=C(C(=O)OCC)N1
[1]
  growth: 32.8% (inactive)
[2]
  growth: 96.8% (inactive)
[3]
  growth: 87.7% (inactive)
[4]
  growth: 92.2% (inactive)
[5]
  growth: 96.8% (inactive)
[6]
  growth: 97.5% (inactive)
[7]
  growth: 96.1% (inactive)
[8]
  growth: 90.1% (inactive)
[9]
  growth: 90.9% (inactive)

## CCN(CC)CC(O)c1cc(-c2ccc(Cl)cc2)nc2cc(Cl)ccc12 (stereo not given)
[1]
  growth: 34.4% (inactive)
[2]
  growth: 38% (inactive)
[3]
  growth: 14.2% (inactive)
[4]
  growth: 53.3% (inactive)
[5]
  growth: 60% (inactive)
[6]
  growth: 10.3% (inactive)
[7]
  growth: 56.8% (inactive)
[8]
  growth: 40.6% (inactive)
[9]
  growth: 29.8% (inactive)

## CC(/C=N/NC(N)=S)Cc1ccc(C(C)C)cc1 (stereo not given)
[1]
  growth: 104% (inactive)
[2]
  growth: 79.3% (inactive)
[3]
  growth: 86.6% (inactive)
[4]
  growth: 29.8% (inactive)
[5]
  growth: 85.8% (inactive)
[6]
  growth: 25.7% (inactive)
[7]
  growth: 77.7% (inactive)
[8]
  growth: 71.7% (inactive)
[9]
  growth: 64.4% (inactive)

## CCOC(=O)NC(/C=C/c1ccccc1)NC(=O)OCC
[1]
  growth: 101% (inactive)
[2]
  growth: 108% (inactive)
[3]
  growth: 108% (inactive)
[4]
  growth: 109% (inactive)
[5]
  growth: 90.3% (inactive)
[6]
  growth: 106% (inactive)
[7]
  growth: 107% (inactive)
[8]
  growth: 103% (inactive)
[9]
  growth: 109% (inactive)

## O=C1/C(=C/c2ccccc2)CCC/C1=C\c1ccccc1
[1]
  growth: -3.31% (active)
[2]
  growth: 91.7% (inactive)
[3]
  growth: 120% (inactive)
[4]
  growth: 94.1% (inactive)
[5]
  growth: 99.6% (inactive)
[6]
  growth: 80% (inactive)
[7]
  growth: 65.1% (inactive)
[8]
  growth: 101% (inactive)
[9]
  growth: 95.2% (inactive)

## CCOc1ccc(C(C[N+](=O)[O-])Sc2ccccc2N)cc1 (stereo not given)
[1]
  growth: 6.92% (active)
[2]
  growth: 53.5% (inactive)
[3]
  growth: 81.9% (inactive)
[4]
  growth: 83.1% (inactive)
[5]
  growth: 72.6% (inactive)
[6]
  growth: -34.9% (active)
[7]
  growth: 32.2% (inactive)
[8]
  growth: 43.6% (inactive)
[9]
  growth: 72.6% (inactive)

## CCC[CH2][Sn]1([CH2]CCC)[O]C2C(CO)OC(n3ccc(N)nc3=O)C2[O]1 (stereo not given)
[1]
  growth: -28.7% (active)
[2]
  growth: -44.7% (active)
[3]
  growth: -41.9% (active)
[4]
  growth: -53% (active)
[5]
  growth: 28.2% (inactive)
[6]
  growth: -23% (active)
[7]
  growth: -90.8% (active)
[8]
  growth: -12.4% (active)
[9]
  growth: 24.8% (inactive)

## N=C1C=C(N)C(=O)c2ccccc21
[1]
  growth: 5.15% (active)
[2]
  growth: -20.1% (active)
[3]
  growth: -85.8% (active)
[4]
  growth: -99.6% (active)
[5]
  growth: -87% (active)
[6]
  growth: -37.6% (active)
[7]
  growth: -87.6% (active)
[9]
  growth: -76.4% (active)

## CCOC(=O)C1=NN(c2ccccc2)C(=O)/C1=C\N1C(=O)/C(=C/c2cccc(O)c2)SC1=S
[1]
  growth: 88.1% (inactive)
[3]
  growth: 121% (inactive)
[4]
  growth: 98.8% (inactive)
[5]
  growth: 99.8% (inactive)
[6]
  growth: 96% (inactive)
[7]
  growth: 106% (inactive)
[8]
  growth: 94% (inactive)
[9]
  growth: 99.3% (inactive)

## CCCCCCCCCCCC[S+](C)CC(=O)[O-] (stereo not given)
[1]
  growth: 26.6% (inactive)
[2]
  growth: 45.5% (inactive)
[4]
  growth: 48.1% (inactive)
[5]
  growth: 41.3% (inactive)
[6]
  growth: 12.8% (inactive)
[7]
  growth: 57.6% (inactive)
[8]
  growth: 36.7% (inactive)
[9]
  growth: 99.8% (inactive)

## NC(=S)N/N=C\c1nccc2c(N)cccc12
[1]
  growth: 15.5% (inactive)
[3]
  growth: 48% (inactive)
[4]
  growth: 40.7% (inactive)
[5]
  growth: 16.6% (inactive)
[6]
  growth: 10.9% (inactive)
[7]
  growth: 42.6% (inactive)
[8]
  growth: 57.6% (inactive)
[9]
  growth: 10.8% (inactive)

## CCOC(=O)c1[nH]c(C#N)c(C(=O)OCC)c1C
[3]
  growth: 102% (inactive)
[4]
  growth: 97.7% (inactive)
[5]
  growth: 117% (inactive)
[6]
  growth: 101% (inactive)
[7]
  growth: 114% (inactive)
[8]
  growth: 124% (inactive)
[9]
  growth: 106% (inactive)

## COC(=O)[C@]1(C)CCC[C@]2(C)c3ccc(C(C)C)cc3C(=O)[C@@H](Br)[C@@H]12
[1]
  growth: 81.1% (inactive)
[2]
  growth: 77.9% (inactive)
[4]
  growth: 82.3% (inactive)
[5]
  growth: 96.9% (inactive)
[6]
  growth: 111% (inactive)
[7]
  growth: 95.4% (inactive)
[8]
  growth: 98% (inactive)
[9]
  growth: 96.7% (inactive)

## Cc1nn(CCO)c(C)c1N=[N+]([O-])c1c(C)nn(CCO)c1C
[1]
  growth: -35% (active)
[2]
  growth: 79% (inactive)
[3]
  growth: 83.6% (inactive)
[4]
  growth: 13.7% (inactive)
[5]
  growth: 115% (inactive)
[7]
  growth: -88.1% (active)
[8]
  growth: 103% (inactive)
[9]
  growth: 96.1% (inactive)

## CCc1cccc(CC)c1N1C(=O)C=CC1=O
[2]
  growth: 112% (inactive)
[3]
  growth: 116% (inactive)
[5]
  growth: 121% (inactive)
[7]
  growth: 97% (inactive)
[8]
  growth: 108% (inactive)
[9]
  growth: 118% (inactive)
